Source: PubChem BioAssay (National Center for Advancing Translational Sciences (NCATS))
This excerpt belongs to a sample that is enriched for hits.
Shiga toxin inh = Shiga toxin inhibition; Vero cells, Shiga toxin protein synthesis inhibition reporter; inhibition, % at 38.7 µM; 290,000 compounds, 9.2% hits; AID 2315; in the data active means inhibition mostly above about 28%, no sharp cut-off; inactive means mostly below about 43%; further: 0% is about no effect
AmpC detergent = inhibitors of E. coli AmpC beta-lactamase with detergent; 370,000 compounds, 0.041% hits; AmpC hydrolysis of nitrocefin, absorbance 480 nm, 0.01% Triton; P00811; Potency, µM (doses to about 114 µM), inactives show at the top dose activity change, negative = inhibition, usual class: inhibitors;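 further: potency means the concentration at half of the fitted maximal effect; 0% = no-compound wells and -100% = no-enzyme wells; nearly all actives have a fitted effect of over 25% in size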
Target sequence (P00811 whole entry, looked up): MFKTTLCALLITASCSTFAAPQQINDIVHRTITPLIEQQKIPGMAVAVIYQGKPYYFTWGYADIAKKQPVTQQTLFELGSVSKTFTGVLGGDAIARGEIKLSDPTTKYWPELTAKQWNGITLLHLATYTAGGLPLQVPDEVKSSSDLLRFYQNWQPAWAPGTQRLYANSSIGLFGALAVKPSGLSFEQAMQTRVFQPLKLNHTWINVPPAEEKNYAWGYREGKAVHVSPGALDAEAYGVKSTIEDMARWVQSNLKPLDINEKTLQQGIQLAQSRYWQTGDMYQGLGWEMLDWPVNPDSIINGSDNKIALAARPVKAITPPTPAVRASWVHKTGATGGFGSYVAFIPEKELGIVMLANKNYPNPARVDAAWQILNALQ
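AmpC (5.3 nM in the dispensed reagent) in 20 mM phosphate pH 7.0 with 0.01% (detergent screen) or 0.0001% Triton X-100 was preincubated with compounds for 15 min at room temperature. Nitrocefin was then added from an 800 uM solution, and hydrolysis was followed at 480 nm.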
CHX counter = counter-screen hit for Shiga toxin inhibitors, cycloheximide; max response, %; AID 2314; cell reporter, cycloheximide protein synthesis inhibition counterscreen; 300,000 compounds, 12% hits; in the data active means max response mostly above about 13%, no sharp cut-off; inactive means mostly below about 14%; further: read at 38.3 µM for the half of the compounds with a filed dose; 0% is about no effect
AmpC no deterg = AmpC beta-lactamase inhibition without detergent. P00811. AmpC nitrocefin hydrolysis, absorbance 480 nm, 0.0001% Triton. Potency, µM (titrated, usually from 57.1 µM), without a hit: at the top dose activity change, negative = inhibition, actives largely listed as inhibitors. 330,000 compounds, 0.52% hits. AID 485341;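 further: potency means the concentration at half of the fitted maximal effect; plate controls were no compound for no effect and no enzyme for full effect; nearly all actives have a fitted effect of over 20% in size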
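20 mM phosphate pH 7.0 + 0.01% (detergent screen) or 0.0001% Triton X-100; 5.3 nM AmpC reagent; cpd preinc 15 min RT; nitrocefin (800 uM stock) to start; A480 q20 s × 4 min; Activity was normalised to no-enzyme and no-compound control wells.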
NS1 function inh = blocks influenza NS1 protein function. Potency, µM (titrated, usually from 46.1 µM), for inactives: at the top dose activity, positive = more growth. 270,000 compounds, 0.4% hits; calls by dose curve; further: potency means the concentration at half of the fitted maximal effect; actives are rising curves; nearly all actives have a fitted effect of over 50% in size
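In this qHTS, NS1 from influenza A is expressed in budding yeast, where it slows growth. Cells are switched from glucose to 2% galactose medium (pH 6.0, -URA), treated with compound, and growth recovery is read at OD600.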
* hit, by the source's call. Unless noted, the call rests on the fitted dose curve; in most records, active means well fitted curve in the direction sought with a large enough effect; inconclusive means small, poorly fitted or top-dose-only effect, or another doubt; inactive means no such curve, though single readings can be large; an effect the other way counts as inactive or inconclusive.

Screening O=C(NC1CCCCC1)C(c1ccco1)N(Cc1cccs1)C(=O)Cn1nnc2ccccc21 (stereo not drawn) returned Shiga toxin inh -11.2, AmpC detergent -7.3%, CHX counter -1.5, AmpC no deterg -1.5% and NS1 function inh -3.8%.
`NC(=O)c1ccccc1` gave Shiga toxin inh -16.6, AmpC detergent inconclusive, CHX counter -1.3, AmpC no deterg -9.4% and NS1 function inh -11.4%.
Screening Cc1cccc(C(=O)Nc2cc(Cl)ccc2-n2cncn2)c1[N+](=O)[O-] returned AmpC detergent -16.7% and AmpC no deterg -17.0%.
`CCCS/C(N)=N/N=C/c1cc(C)ccc1O` gave Shiga toxin inh 144.9*, AmpC detergent 2.5%, CHX counter 41.5*, AmpC no deterg -14.2% and NS1 function inh -4.1%.
For COc1cc(NC(=O)c2ccc3c(c2)OCCO3)ccc1NC(=O)c1ccccc1Cl the results were Shiga toxin inh -19.5, AmpC detergent 4.8%, CHX counter -6.7, AmpC no deterg -5.7% and NS1 function inh 17.5%.
`O=C(Cn1nc2ccccc2n1)N/N=C/c1cc(Cl)cc([N+](=O)[O-])c1O` gave Shiga toxin inh -10.9, AmpC detergent -0.2%, CHX counter 1.5 and AmpC no deterg -31.1%.
Screening COCc1ccc(C(=O)NC2CCCc3c2cnn3-c2ccc(C)c(C)c2)o1 (stereo not drawn) returned Shiga toxin inh 92.5, AmpC detergent inconclusive, CHX counter 25.8*, AmpC no deterg 92.5% and NS1 function inh -12.6%.
Screening CCOc1cccc(C(=O)Nc2ccc(N(CC)CC)cc2)c1 returned Shiga toxin inh 15.3, AmpC detergent inconclusive, CHX counter 16.4, AmpC no deterg -12.9% and NS1 function inh -7.0%.
CCCOC(=O)c1ccc(-c2ccc(C=O)o2)cc1 was read as Shiga toxin inh 139.3*, AmpC detergent -8.8%, CHX counter 43.5*, AmpC no deterg -20.3% and NS1 function inh -39.1%.
For CCCCN1C(=O)c2ccc(C(=O)Nc3cccc(C)c3C)cc2C1=O the results were Shiga toxin inh 4.3, AmpC detergent -14.4%, CHX counter -2.5, AmpC no deterg -18.1% and NS1 function inh 3.1%.
Screening CC(C)(C)SCCNC(=O)/C=C/c1ccc([N+](=O)[O-])cc1 returned Shiga toxin inh 32.6*, AmpC detergent -11.9%, CHX counter 20.6*, AmpC no deterg -13.8% and NS1 function inh 4.0%.
Screening O=C(CSCc1ccco1)c1cccs1 returned Shiga toxin inh 82.1*, AmpC detergent -15.3%, CHX counter 39.3*, AmpC no deterg -19.6% and NS1 function inh 0.4%.
COc1ccc(OCCNc2c([N+](=O)[O-])c(=O)oc3ccccc23)cc1 was read as Shiga toxin inh 6.8, AmpC detergent inconclusive, CHX counter -2.4 and AmpC no deterg 28.2µM*.
For Cc1cc(C(=O)Nc2ccc([N+](=O)[O-])cn2)cs1 the results were Shiga toxin inh 141.0*, AmpC detergent 1.2%, CHX counter 40.9*, AmpC no deterg -21.0% and NS1 function inh -10.7%.
Screening S=C(Nc1ccccc1)Nc1nc2ccccc2n1CCOc1ccc(Br)cc1 returned Shiga toxin inh 43.7*, AmpC detergent -12.5%, CHX counter 34.2*, AmpC no deterg -39.1% and NS1 function inh 25.1%.
`CN(C)CCN(C(=O)c1ccc(N2C(=O)CCC2=O)cc1)c1nc2cc3c(cc2s1)OCCO3` gave Shiga toxin inh 59.9*, AmpC detergent 10.2%, CHX counter 38.5* and AmpC no deterg 55.3%.
c1ccc(CCNc2nc(-c3ccncc3)cs2)cc1 was read as Shiga toxin inh 51.9, AmpC detergent 1.7%, CHX counter 29.0* and AmpC no deterg -15.1%.
Screening COc1cc(/C=N\NC(=O)c2cccnc2)ccc1OC(=O)c1ccccc1Cl returned Shiga toxin inh -8.0, AmpC detergent -10.7%, CHX counter -0.5, AmpC no deterg -11.9% and NS1 function inh 7.3%.
`CCn1c(SC)nnc1-c1sc2cc(Cl)ccc2c1Cl` gave Shiga toxin inh 70.8*, AmpC detergent -11.6%, CHX counter 13.5*, AmpC no deterg 29.9% and NS1 function inh -49.1%.
COc1ccc(OCc2nnc(SCC(=O)Nc3cccc(C(C)=O)c3)o2)cc1 was read as AmpC detergent -4.2% and AmpC no deterg -17.6%.
Screening CN(C)/C=N/NC(=O)c1ccc(Cl)cc1 returned Shiga toxin inh 11.0, AmpC detergent 5.6%, CHX counter 1.9, AmpC no deterg -15.8% and NS1 function inh -0.8%.
For COc1ccc(-c2nc3ccc([N+](=O)[O-])cc3o2)cc1 the results were Shiga toxin inh active, AmpC detergent inconclusive, CHX counter 38.8*, AmpC no deterg -14.1% and NS1 function inh 6.6%.
For Cc1ccc(C(=O)Nc2ccc(N3CCOCC3)nc2N2CCOCC2)cc1 the results were Shiga toxin inh 24.3, AmpC detergent inconclusive, CHX counter 0.7, AmpC no deterg -8.5% and NS1 function inh -1.6%.
For COc1cccc(NC(=S)Nc2ccc(O)cc2)c1 the results were Shiga toxin inh 79.1*, AmpC detergent -4.8%, CHX counter 32.1*, AmpC no deterg -30.0% and NS1 function inh -1.8%.
For COc1cccc(C(=O)/C=C/c2ccc(SC)cc2)c1 the results were Shiga toxin inh 79.9*, AmpC detergent -9.8%, CHX counter 49.1*, AmpC no deterg -28.1% and NS1 function inh -109.5%.
For O=C(Nc1nc2ccc(S(=O)(=O)N3CCCCC3)cc2s1)c1cccnc1 the results were Shiga toxin inh -4.5, AmpC detergent 0.8%, CHX counter -2.8, AmpC no deterg -11.7% and NS1 function inh -2.9%.
O=C(N[C@@]1(C(=O)O)C[C@@H]1c1ccccc1)c1ccccc1 was read as NS1 function inh -5.2%.
Screening CCOc1cccc(-c2nc3cc(C)ccc3o2)c1 returned Shiga toxin inh 63.4, AmpC detergent -13.6%, CHX counter 31.2*, AmpC no deterg -5.4% and NS1 function inh -9.2%.
Screening O=C(CC1Sc2ccccc2NC1=O)c1ccc(Br)cc1 (stereo not drawn) returned Shiga toxin inh 58.2*, AmpC detergent -1.9%, CHX counter 37.7*, AmpC no deterg -28.5% and NS1 function inh 28.5%.
`CCc1ccc(NC(=O)c2sc3nc(C)c(C(=O)Nc4ccc(C)cc4C)c(-c4ccco4)c3c2N)cc1` gave AmpC detergent -1.1%.
CCOc1ccccc1NC(=O)Nc1cc2c(cc1N1CCCCC1)n(CC)c(=O)n2CC was read as AmpC detergent -1.7%.
`Cc1cccc(-n2ncc3c(N(CCO)CCO)ncnc32)c1` gave Shiga toxin inh 64.9*, AmpC detergent 0.3%, CHX counter 27.2*, AmpC no deterg -2.5% and NS1 function inh -7.5%.
For COc1cc(/C=C(\C#N)c2nc3ccccc3[nH]2)cc(Cl)c1OCc1ccccc1Cl the results were AmpC detergent -0.6%.
COc1cc(C(=O)Nc2ccc(N(C)C)cc2)c([N+](=O)[O-])cc1OC was read as Shiga toxin inh 107.0*, AmpC detergent 2.4%, CHX counter 40.7*, AmpC no deterg -8.5% and NS1 function inh 8.0%.
